“And” between values parts separate entries of the source, which are not always exact repeats. Identical values can stand only once. Inconclusive results are not listed. Some structures have more than one record in an assay (separate samples or runs), and their calls can disagree. The source made the active and inactive calls. How the source made its calls, unless noted: active means hit-call score of the fitted dose curve at least 0.9, where 1 is the maximum; inconclusive means response in the unintended direction; inactive means score below 0.9.
What was measured:
[1] = biological target: human RAR-related Orphan Receptor beta (RORb), RORB (gene 6096) (UniProt Q92753); assay: ATG_RORb_TRANS: Attagene TRANS-FACTORIAL HepG2 Assay for human RAR-related Orphan Receptor beta (RORb) (AID 2283010)
human RAR-related Orphan Receptor beta (RORb), RORB (gene 6096), sequence (Q92753 whole entry, looked up, the tested form may be a part): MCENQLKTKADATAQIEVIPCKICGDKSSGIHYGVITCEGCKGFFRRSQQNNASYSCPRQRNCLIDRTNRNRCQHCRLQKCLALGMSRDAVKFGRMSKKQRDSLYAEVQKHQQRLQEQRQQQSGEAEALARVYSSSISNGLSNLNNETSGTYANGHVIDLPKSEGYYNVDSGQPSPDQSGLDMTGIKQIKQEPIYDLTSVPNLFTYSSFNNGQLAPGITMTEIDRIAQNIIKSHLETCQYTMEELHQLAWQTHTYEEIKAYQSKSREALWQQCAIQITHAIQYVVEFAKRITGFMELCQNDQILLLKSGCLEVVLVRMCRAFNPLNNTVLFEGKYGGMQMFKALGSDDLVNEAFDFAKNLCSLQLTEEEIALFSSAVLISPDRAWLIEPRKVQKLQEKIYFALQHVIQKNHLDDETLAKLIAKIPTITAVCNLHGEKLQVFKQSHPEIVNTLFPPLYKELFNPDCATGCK
Outline: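 HepG2 cells transiently transfected with GAL4-UAS reporter units expressing chimeric NR-Gal4 protein; reporter mRNA measured 24 h after dosing by RT-PCR, 6-FAM labelling and capillary electrophoresis. Gain-of-signal fitted relative to DMSO baseline.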

[2] = biological target: human RAR-related Orphan Receptor gamma (RORg), RORC (gene 6097) (UniProt P51449); assay: ATG_RORg_TRANS: Attagene TRANS-FACTORIAL HepG2 Assay for human RAR-related Orphan Receptor gamma (RORg) (AID 2283011)
human RAR-related Orphan Receptor gamma (RORg), RORC (gene 6097), sequence (P51449 whole entry, looked up, the tested form may be a part): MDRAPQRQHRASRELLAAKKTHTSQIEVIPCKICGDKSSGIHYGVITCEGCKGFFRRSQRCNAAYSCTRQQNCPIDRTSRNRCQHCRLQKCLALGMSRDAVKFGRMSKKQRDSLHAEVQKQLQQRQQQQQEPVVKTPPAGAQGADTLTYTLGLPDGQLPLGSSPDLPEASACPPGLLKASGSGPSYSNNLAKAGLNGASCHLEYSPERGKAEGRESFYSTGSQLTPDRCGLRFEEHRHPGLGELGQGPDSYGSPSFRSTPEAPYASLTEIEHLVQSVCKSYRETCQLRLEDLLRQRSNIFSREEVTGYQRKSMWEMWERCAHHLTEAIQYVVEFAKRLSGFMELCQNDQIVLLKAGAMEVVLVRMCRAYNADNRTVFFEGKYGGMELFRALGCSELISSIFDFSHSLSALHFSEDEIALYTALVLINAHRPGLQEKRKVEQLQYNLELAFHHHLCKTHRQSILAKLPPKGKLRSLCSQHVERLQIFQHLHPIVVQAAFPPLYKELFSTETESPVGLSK
Outline: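 HepG2 cells transiently transfected with GAL4-UAS reporter units and chimeric RORg-Gal4 construct; after 24 h chemical exposure, reporter mRNA measured by RT-PCR with fluorescent capillary electrophoresis, gain of signal fitted against DMSO.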

[3] = biological target: human Retinoid X Receptor beta (RXRb), RXRB (gene 6257) (UniProt P28702); assay: ATG_RXRb_TRANS: Attagene TRANS-FACTORIAL HepG2 Assay for human Retinoid X Receptor beta (RXRb) (AID 2283013)
human Retinoid X Receptor beta (RXRb), RXRB (gene 6257), sequence (P28702 whole entry, looked up, the tested form may be a part): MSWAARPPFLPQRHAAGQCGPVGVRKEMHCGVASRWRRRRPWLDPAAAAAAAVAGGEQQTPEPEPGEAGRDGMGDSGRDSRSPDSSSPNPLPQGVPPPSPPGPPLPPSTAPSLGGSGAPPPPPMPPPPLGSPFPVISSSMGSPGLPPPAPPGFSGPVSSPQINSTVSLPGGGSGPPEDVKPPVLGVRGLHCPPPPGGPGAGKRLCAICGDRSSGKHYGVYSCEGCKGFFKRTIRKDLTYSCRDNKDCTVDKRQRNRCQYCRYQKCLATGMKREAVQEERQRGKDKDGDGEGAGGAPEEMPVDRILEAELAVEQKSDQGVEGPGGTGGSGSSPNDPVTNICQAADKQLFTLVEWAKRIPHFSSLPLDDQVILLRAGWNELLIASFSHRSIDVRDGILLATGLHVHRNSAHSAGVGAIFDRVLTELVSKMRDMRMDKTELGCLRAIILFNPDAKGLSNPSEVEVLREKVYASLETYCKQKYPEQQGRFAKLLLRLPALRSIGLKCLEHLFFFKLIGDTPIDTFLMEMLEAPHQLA
Outline: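 HepG2 cells were transiently transfected with multiplexed GAL4-UAS reporters and a chimeric RXRb-Gal4 construct, then exposed for 24 h. Reporter mRNA was quantified by RT-PCR, FAM labeling, HpaI digestion and capillary electrophoresis; gain of signal was scored against DMSO.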

[4] = biological target: human Thyroid Receptor alpha (THRa1), THRA (gene 7067) (UniProt P10827); assay: ATG_THRa1_TRANS: Attagene TRANS-FACTORIAL HepG2 Assay for human Thyroid Receptor alpha (THRa1) (AID 2283014)
human Thyroid Receptor alpha (THRa1), THRA (gene 7067), sequence (P10827 whole entry, looked up, the tested form may be a part): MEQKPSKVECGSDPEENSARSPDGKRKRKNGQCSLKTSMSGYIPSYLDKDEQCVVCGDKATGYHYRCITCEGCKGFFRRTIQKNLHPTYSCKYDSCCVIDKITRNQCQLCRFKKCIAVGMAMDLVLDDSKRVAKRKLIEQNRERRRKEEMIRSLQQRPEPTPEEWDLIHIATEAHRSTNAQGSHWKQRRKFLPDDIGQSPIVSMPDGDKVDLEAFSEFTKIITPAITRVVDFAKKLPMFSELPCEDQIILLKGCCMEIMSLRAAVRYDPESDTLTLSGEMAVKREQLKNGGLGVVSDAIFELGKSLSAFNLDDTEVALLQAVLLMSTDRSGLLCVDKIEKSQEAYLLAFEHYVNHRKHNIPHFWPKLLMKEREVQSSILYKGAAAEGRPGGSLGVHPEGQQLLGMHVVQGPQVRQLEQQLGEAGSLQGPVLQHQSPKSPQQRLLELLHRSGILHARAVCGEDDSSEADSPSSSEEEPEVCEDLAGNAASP
Outline: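 HepG2 cells transiently transfected with chimeric NR-Gal4 and GAL4-UAS reporter units, dosed 24 h. Reporter mRNA quantified by RT-PCR, fluorescent labeling, HpaI digestion and capillary electrophoresis; gain-of-signal fit versus DMSO.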

[5] = read-out: E-selectin (Homo sapiens) (UniProt P16581); assay: BSK_3C_Eselectin: BioMAP Diversity Plus: 3C Assay for Eselectin Biomarker Activity (AID 2283015; active means hit-call score of the fitted dose curve at least 0.9, where 1 is the maximum; inactive means score below 0.9); conditions: primary human endothelial cells (HUVEC); actives raise or lower the signal
Outline: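 Primary human umbilical vein endothelial cells (3C system), read 24 h after compound addition; E-selectin measured by ELISA. Bidirectional curve fitting against DMSO baseline; cytotoxicity by parallel SRB total-protein staining.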

[6] = read-out: Interleukin-1 alpha (IL1a), IL1A (gene 3552); assay: BSK_BE3C_IL1a: BioMAP Diversity Plus: BE3C Assay for Interleukin-1 alpha (IL1a) Biomarker Activity (AID 2283016; active means hit-call score of the fitted dose curve at least 0.9, where 1 is the maximum; inactive means score below 0.9); conditions: primary human bronchial epithelial cells; actives raise or lower the signal
Outline: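 Human primary bronchial epithelial cells, 24 h chemical exposure; IL-1a quantified by ELISA, fitted bidirectionally against DMSO. Cytotoxicity assessed in parallel by SRB total-protein staining at the time of measurement.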

[7] = read-out: Monocyte Chemoattractant Protein-1 (MCP1), CCL2 (gene 6347); assay: BSK_3C_MCP1: BioMAP Diversity Plus: 3C Assay for Monocyte Chemoattractant Protein-1 (MCP1) Biomarker Activity (AID 2283017; active means hit-call score of the fitted dose curve at least 0.9, where 1 is the maximum; inactive means score below 0.9); conditions: primary human endothelial cells (HUVEC); actives raise or lower the signal
Outline: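 Human umbilical vein endothelial cells (3C system) exposed to chemicals for 24 h; MCP-1 quantified by ELISA against the DMSO baseline with bidirectional fitting, and parallel SRB staining used to assess cytotoxicity.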

[8] = read-out: Monocyte Chemoattractant Protein-1 (MCP1), CCL2 (gene 6347); assay: BSK_4H_MCP1: BioMAP Diversity Plus: 4H Assay for Monocyte Chemoattractant Protein-1 (MCP1) Biomarker Activity (AID 2283018; active means hit-call score of the fitted dose curve at least 0.9, where 1 is the maximum; inactive means score below 0.9); conditions: primary human endothelial cells (HUVEC); actives raise or lower the signal
Outline: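 Human umbilical vein endothelial cells (4H system) exposed to chemicals for 24 h in 96-well format. MCP-1 measured by ELISA; bidirectional fitting against DMSO, with SRB total-protein staining in parallel cultures for cytotoxicity.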

[9] = read-out: Human Leukocyte Antigen - DR isotype (HLADR), HLA-DRA (gene 3122); assay: BSK_3C_HLADR: BioMAP Diversity Plus: 3C Assay for Human Leukocyte Antigen - DR isotype (HLADR) Biomarker Activity (AID 2283019; active means hit-call score of the fitted dose curve at least 0.9, where 1 is the maximum; inactive means score below 0.9); conditions: primary human endothelial cells (HUVEC); actives raise or lower the signal
Outline: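 HUVEC monoculture, HLA-DR measured by ELISA 24 h after chemical dosing. Fitted bidirectionally against DMSO baseline; parallel SRB staining assessed cytotoxicity, with 3C proliferation read by SRB at 48 h.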

[10] = biological target: Retinoic acid receptor RXR-alpha (Homo sapiens) (UniProt P19793); assay: ATG_RXRa_TRANS: Attagene TRANS-FACTORIAL HepG2 Assay for human Retinoid X Receptor alpha (RXRa) (AID 2283012)
Retinoic acid receptor RXR-alpha (Homo sapiens), sequence (P19793 whole entry, looked up, the tested form may be a part): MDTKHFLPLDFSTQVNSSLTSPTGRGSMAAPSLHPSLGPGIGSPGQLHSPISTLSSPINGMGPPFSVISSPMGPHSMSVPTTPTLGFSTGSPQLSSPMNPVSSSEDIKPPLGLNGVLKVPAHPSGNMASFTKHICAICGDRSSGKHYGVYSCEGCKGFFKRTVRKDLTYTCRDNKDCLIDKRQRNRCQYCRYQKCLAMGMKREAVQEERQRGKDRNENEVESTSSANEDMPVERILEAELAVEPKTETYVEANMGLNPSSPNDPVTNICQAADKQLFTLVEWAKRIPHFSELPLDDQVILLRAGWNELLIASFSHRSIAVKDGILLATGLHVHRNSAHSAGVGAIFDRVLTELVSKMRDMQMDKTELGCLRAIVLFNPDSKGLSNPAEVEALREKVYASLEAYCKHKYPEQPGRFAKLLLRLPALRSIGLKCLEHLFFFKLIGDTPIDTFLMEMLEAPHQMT
Outline: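 HepG2 cells transiently transfected with GAL4-UAS reporter units and chimeric RXRa-Gal4 protein, treated 24 h. Reporter mRNA measured by RT-PCR, fluorescent labelling, HpaI digestion and capillary electrophoresis. Induction fitted against DMSO.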

Measured: AC50

E-selectin (Homo sapiens), sequence (P16581 whole entry, looked up): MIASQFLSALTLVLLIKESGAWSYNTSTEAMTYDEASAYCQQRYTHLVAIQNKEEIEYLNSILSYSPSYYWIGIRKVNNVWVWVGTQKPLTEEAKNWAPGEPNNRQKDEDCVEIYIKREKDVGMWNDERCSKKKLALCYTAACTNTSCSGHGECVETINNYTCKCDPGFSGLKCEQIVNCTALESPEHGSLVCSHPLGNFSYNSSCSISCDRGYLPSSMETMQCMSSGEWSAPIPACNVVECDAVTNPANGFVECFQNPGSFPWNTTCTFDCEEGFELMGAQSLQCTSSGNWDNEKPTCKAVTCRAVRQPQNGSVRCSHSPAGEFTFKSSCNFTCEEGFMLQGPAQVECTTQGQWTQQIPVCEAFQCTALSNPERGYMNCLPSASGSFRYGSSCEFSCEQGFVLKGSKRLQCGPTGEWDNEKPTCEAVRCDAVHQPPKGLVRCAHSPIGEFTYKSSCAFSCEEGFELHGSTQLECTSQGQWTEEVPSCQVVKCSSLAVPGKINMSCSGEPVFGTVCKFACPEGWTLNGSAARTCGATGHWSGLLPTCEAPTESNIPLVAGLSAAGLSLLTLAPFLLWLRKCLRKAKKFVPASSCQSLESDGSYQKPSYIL

O=C1OC2(c3ccccc31)c1cc(Br)c(O)c(Br)c1Oc1c2cc(Br)c(O)c1Br
inactive: [1] | [2] | [3] | [4]

CCCCC(CC)COC(=O)CCCCC(=O)OCc1ccccc1 (stereo not given)
active: [3] 80.6 µM
not listed: [10]
inactive: all other assays above

C=C(C)C(=O)OCCC(F)(F)C(F)(F)C(F)(F)C(F)(F)C(F)(F)C(F)(F)F
not listed: [1]
inactive: all other assays above

c1ccc2cc3c(ccc4ccccc43)cc2c1
inactive: all assays above

CCCCCCCCCCCCCC[N+](C)(C)C
active: [4] 26.7 µM | [5] 8.8 µM | [6] 3.83 µM | [7] 2.17 µM | [8] 1.69 µM | [9] 2.1 µM
inactive: [1] | [2] | [10] | [3] | [4]

CC[C@H](c1ccc(O)cc1)[C@@H](CC)c1ccc(O)cc1
active: [3] 3.79 µM [middle of 4 runs] | [5] 34.8 µM | [6] 24.3 µM | [7] 32.1 µM | [8] 20 µM | [9] 20.9 µM
inactive: [1] | [10] | [4]

OCCC(F)(F)C(F)(F)C(F)(F)C(F)(F)C(F)(F)C(F)(F)C(F)(F)C(F)(F)F
active: [5] 30 µM | [6] 18.2 µM and 18.6 µM | [7] 42.5 µM and 24.3 µM | [8] 43.6 µM | [9] 20 µM and 27.8 µM and 30 µM
inactive: [1] | [2] | [10] | [3] | [4] | [5] | [6] | [7] | [8]

Nc1cccc2c(N)cccc12
not listed: [2]
inactive: all other assays above

CCCCCCCC(=O)O
not listed: [2]
inactive: all other assays above

CN1CCN(c2ccccc2/C=C2\SCCN(c3ccc(Cl)c(Cl)c3)C2=O)CC1
active: [6] 30.9 µM | [7] 7.36 µM | [8] 20 µM | [9] 11.3 µM
inactive: [1] | [10] | [5]

CCC(C)(C)C1CCC(O)CC1 (stereo not given)
active: [3] 58.7 µM [middle of 4 runs]
not listed: [2]
inactive: all other assays above

CC(C)(C)CC(C)(C)c1ccc(O)c(-n2nc3ccccc3n2)c1
not listed: [2] | [10]
inactive: all other assays above

CC(O)C(=O)O (stereo not given)
inactive: [1] | [10] | [3] | [4]

CC(C)(C)c1ccc(O)c(C(C)(C)C)c1
active: [10] 7.27 µM | [3] 3.2 µM | [4] 11.1 µM | [5] 10.3 µM | [6] 33.7 µM | [7] 11.7 µM | [8] 10 µM | [9] 8.06 µM
inactive: [1] | [2]

CCCCC(CC)COC(=O)CCCCC(=O)OCC(CC)CCCC (stereo not given)
active: [3] 49.1 µM
not listed: [2] | [4]
inactive: all other assays above

CCCCCCCCCCCCc1ccccc1S(=O)(=O)O
active: [3] 9.1 µM | [6] 14.3 µM
not listed: [1] | [4]
inactive: all other assays above

N#C[C@@H]1CC(F)(F)CN1C(=O)CNC1CC2CCC(C1)N2c1ncccn1 (stereo not given in full)
active: [7] 4.85 µM | [9] 2.58 µM
not listed: [4]
inactive: all other assays above

CCCCCCCCOC(=O)CCCCCCCCC(=O)OCCCCCCCC
not listed: [1]
inactive: all other assays above

O=C(OCCOCCOC(=O)c1ccccc1)c1ccccc1
not listed: [3] | [10]
inactive: all other assays above

CN(C)C=O
active: [10] 4.99 µM | [3] 0.74 µM
not listed: [1] | [4]
inactive: all other assays above

C[C@@H]1C[C@H]2[C@@H]3CCC4=CC(=O)C=C[C@]4(C)[C@@]3(F)[C@@H](O)C[C@]2(C)[C@@]1(O)C(=O)COP(=O)(O)O
inactive: all assays above

CC(C)(C)c1cc(C(C)(C)C)c(O)c(C(C)(C)C)c1
active: [10] 217 nM and 1.04 µM | [3] 18.6 nM and 320 nM
not listed: [1]
inactive: all other assays above

CCOC(=O)CC(O)(CC(=O)OCC)C(=O)OCC
not listed: [3] | [4]
inactive: all other assays above

CC(C)(C)c1cccc(C(C)(C)C)c1O
active: [10] 68.8 µM | [3] 33.5 µM
not listed: [2]
inactive: all other assays above

CCCOc1sc(C(=O)N2CCC(c3cc(CN)ccc3F)CC2)c(C)c1Br
active: [5] 11.1 µM | [6] 5.86 µM | [7] 7.57 µM | [8] 9.52 µM | [9] 7.77 µM
inactive: [1] | [2] | [10] | [3]

OC1CCCCC1
not listed: [1]
inactive: all other assays above

O=C(O)c1ccccc1C(c1ccc(O)cc1)c1ccc(O)cc1
inactive: all assays above

NC(=O)N1C(=O)C(C(=O)c2cc(Cl)cs2)c2cc(F)c(Cl)cc21 (stereo not given)
active: [6] 7.87 µM | [7] 5.16 µM | [9] 13.4 µM
not listed: [3]
inactive: all other assays above

Cc1ccc(S(=O)(=O)O)c(C)c1
active: [3] 58.6 µM
inactive: [1] | [2] | [10] | [3]

CC(=O)CC(C)(C)O
not listed: [1]
inactive: all other assays above

From PubChem BioAssay (EPA / NIEHS)
